Assay results reported in article PMC7862700, “An all-to-all approach to the identification of sequence-specific readers for epigenetic DNA modifications on cytosine”.

Columns and labels:
Assay in all cases: DAPPL (digital affinity profiling via proximity ligation, sequencing); 10 mM Tris-HCl pH 7.5, 50 mM NaCl, 1 mM DTT, 4% glycerol, room temperature, 30 min; GST-TFs on glutathione beads, 16-mer random dsDNA library, 0.1% formaldehyde crosslink after washing; high values mean tight binding
Conditions in all cases: protein: recombinant; tags: N-terminal GST; dsDNA, one strand shown
ETV1 = ETV1 (Homo sapiens, UniProt P50549 1-477)
How it was run: (§1)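 Human transcription factors were made in yeast as GST fusions, captured on glutathione beads and barcoded with DNA. With a tag-only sample included, the pool was incubated with 200 nmole of a random double-stranded 16-mer DNA library in Tris/NaCl/DTT/glycerol buffer at room temperature for 30 min, then crosslinked with 0.1% formaldehyde after washing, ligated by proximity, amplified and sequenced. For binding signal, each hexamer's read frequency for a factor is divided by its frequency for the tag-only sample.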

ERF = target: T1, ERF (Homo sapiens, UniProt P50548 1-548)
T1 sequence: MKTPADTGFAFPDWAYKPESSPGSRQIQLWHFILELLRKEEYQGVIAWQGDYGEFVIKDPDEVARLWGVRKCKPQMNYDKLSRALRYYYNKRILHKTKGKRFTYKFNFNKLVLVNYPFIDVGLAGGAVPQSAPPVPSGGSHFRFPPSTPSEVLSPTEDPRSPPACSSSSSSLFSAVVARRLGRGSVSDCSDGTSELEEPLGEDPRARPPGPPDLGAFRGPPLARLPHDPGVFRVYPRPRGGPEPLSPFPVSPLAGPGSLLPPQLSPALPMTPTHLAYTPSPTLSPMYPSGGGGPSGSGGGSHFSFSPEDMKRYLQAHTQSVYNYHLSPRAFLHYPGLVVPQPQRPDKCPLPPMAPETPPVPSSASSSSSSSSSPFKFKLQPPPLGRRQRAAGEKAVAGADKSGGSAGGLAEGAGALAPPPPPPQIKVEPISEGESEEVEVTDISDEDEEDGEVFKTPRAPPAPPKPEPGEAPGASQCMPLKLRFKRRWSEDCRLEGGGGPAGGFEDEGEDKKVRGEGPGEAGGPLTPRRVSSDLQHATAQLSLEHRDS
How it was run: as §1

ETV3L = target: T2, ETV3L (Homo sapiens, UniProt Q6ZN32 1-361)
T2 sequence: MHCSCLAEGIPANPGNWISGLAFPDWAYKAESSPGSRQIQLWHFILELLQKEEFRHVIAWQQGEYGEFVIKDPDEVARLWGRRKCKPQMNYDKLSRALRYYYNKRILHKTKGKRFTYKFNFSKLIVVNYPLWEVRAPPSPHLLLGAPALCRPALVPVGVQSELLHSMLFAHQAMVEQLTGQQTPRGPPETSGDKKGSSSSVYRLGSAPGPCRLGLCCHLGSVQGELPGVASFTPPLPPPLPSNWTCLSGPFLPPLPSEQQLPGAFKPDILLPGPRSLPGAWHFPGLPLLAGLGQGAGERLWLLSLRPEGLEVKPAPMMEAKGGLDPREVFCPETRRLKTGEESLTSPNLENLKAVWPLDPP
How it was run: as §1

ETS2 = target: T3, ETS2 (Homo sapiens, UniProt P15036 1-469)
T3 sequence: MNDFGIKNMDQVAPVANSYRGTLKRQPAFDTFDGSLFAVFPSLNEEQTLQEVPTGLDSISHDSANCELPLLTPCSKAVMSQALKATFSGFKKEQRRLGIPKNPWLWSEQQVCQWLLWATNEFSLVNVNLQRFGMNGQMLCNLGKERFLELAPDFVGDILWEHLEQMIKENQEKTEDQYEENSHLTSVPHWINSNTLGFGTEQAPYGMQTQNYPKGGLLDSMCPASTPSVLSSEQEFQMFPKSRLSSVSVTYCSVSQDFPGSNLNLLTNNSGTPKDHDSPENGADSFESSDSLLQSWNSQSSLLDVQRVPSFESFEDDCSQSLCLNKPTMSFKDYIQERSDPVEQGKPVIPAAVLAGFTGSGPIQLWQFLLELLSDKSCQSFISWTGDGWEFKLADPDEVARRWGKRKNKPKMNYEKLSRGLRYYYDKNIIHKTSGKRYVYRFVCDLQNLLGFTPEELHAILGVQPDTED
How it was run: as §1

SPDEF = target: T4, SPDEF (Homo sapiens, UniProt O95238 1-335)
T4 sequence: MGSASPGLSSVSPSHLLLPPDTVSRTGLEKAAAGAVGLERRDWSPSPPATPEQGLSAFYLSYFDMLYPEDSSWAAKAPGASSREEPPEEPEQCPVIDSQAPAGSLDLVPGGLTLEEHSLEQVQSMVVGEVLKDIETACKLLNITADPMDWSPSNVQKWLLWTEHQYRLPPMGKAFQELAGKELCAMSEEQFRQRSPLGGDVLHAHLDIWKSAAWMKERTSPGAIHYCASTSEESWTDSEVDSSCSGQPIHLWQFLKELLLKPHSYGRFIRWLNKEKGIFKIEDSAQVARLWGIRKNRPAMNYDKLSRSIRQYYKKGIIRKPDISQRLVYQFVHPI
How it was run: as §1

ETV7 = target: T5, ETV7 (Homo sapiens, UniProt Q9Y603 1-341)
T5 sequence: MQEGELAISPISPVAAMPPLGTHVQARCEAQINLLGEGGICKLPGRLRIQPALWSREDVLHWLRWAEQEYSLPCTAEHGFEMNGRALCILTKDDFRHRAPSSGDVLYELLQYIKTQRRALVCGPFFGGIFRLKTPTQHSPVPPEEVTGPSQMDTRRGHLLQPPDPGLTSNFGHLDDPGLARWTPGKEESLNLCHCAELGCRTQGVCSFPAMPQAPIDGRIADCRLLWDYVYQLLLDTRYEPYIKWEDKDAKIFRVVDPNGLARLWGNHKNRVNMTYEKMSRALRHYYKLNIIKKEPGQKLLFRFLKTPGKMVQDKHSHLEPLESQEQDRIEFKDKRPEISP
How it was run: as §1

ELF5 = target: T6, ELF5 (Homo sapiens, UniProt Q9UKW6-2 1-255)
T6 sequence: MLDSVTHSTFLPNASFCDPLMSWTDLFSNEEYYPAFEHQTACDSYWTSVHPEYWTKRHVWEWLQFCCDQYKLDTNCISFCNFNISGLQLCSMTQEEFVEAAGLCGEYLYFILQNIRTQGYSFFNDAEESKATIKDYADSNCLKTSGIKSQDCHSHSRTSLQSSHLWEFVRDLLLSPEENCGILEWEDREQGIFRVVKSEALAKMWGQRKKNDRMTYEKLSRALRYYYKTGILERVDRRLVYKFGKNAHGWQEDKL
How it was run: as §1

ETV3 = target: T7, ETV3 (Homo sapiens, UniProt P41162-2 1-143)
T7 sequence: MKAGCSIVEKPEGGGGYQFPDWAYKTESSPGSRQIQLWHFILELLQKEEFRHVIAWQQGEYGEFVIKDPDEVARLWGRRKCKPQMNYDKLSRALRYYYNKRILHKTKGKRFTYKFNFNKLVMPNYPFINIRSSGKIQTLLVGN
How it was run: as §1

ETV6 = ETV6 (Homo sapiens, UniProt P41212 1-452)
How it was run: as §1

ETV6, sequence (P41212 whole entry): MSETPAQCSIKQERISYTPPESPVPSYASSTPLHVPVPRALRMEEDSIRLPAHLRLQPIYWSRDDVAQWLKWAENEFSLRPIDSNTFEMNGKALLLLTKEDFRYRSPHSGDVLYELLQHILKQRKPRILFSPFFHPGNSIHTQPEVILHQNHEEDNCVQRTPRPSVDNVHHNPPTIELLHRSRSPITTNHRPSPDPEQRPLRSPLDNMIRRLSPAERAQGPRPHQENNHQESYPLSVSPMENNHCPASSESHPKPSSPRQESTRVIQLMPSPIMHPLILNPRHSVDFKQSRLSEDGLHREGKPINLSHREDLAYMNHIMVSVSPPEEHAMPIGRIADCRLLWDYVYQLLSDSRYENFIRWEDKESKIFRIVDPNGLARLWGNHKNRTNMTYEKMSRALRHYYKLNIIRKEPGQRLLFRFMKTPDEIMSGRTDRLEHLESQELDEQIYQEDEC
ETV1, sequence (P50549 whole entry, the tested form may be a part): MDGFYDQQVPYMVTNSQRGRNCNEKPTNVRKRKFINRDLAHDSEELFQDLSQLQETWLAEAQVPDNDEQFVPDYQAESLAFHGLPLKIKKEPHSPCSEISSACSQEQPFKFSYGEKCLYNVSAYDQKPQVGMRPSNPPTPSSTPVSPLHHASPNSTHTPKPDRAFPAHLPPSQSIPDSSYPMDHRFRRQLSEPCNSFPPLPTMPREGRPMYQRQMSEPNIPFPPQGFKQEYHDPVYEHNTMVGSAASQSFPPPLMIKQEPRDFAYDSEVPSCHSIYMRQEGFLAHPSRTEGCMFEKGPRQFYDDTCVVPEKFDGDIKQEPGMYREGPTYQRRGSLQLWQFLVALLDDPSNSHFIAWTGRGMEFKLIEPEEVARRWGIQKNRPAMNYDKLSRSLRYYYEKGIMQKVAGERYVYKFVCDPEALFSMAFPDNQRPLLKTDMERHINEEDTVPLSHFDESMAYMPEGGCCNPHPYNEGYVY

ATTTGG
binding signal (ETV1): 1.36 fold enrichment (6-mer frequency, TF over GST control)
binding signal (ERF): 1.54 fold enrichment (6-mer frequency, TF over GST control)
binding signal (ETV3L): 1.46 fold enrichment (6-mer frequency, TF over GST control)
binding signal (ETS2): 1.38 fold enrichment (6-mer frequency, TF over GST control)
binding signal (SPDEF): 1.34 fold enrichment (6-mer frequency, TF over GST control)
binding signal (ETV7): 1.41 fold enrichment (6-mer frequency, TF over GST control)
binding signal (ELF5): 1.37 fold enrichment (6-mer frequency, TF over GST control)
binding signal (ETV3): 1.35 fold enrichment (6-mer frequency, TF over GST control)
binding signal (ETV6): 1.45 fold enrichment (6-mer frequency, TF over GST control)
